Measurements published in PubChem BioAssay (NCI).
The panel holds about 79,000 compounds, 15% with a hit somewhere; the sample as a whole holds those more often. Values without a mark were called inactive. The source made the active and inactive calls. Rule as the data show it: active = growth inhibition above about 70%; inactive = the rest.

Assay: NCI Yeast Anticancer Drug Screen. Data for the rad50EPP+ strain (AID 151);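 also: 0% = growth of vehicle-treated control cultures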
Details: S. cerevisiae rad50 mutant strain, active compounds read high
Method: Growth inhibition of yeast strains with defined genetic alterations is measured as a screen for potential anti-cancer activity. Selected strains with alterations in DNA damage repair or cell cycle control were exposed to compounds and growth inhibition was measured relative to vehicle treated controls. The strain used in this assay is rad50EPP+

| SMILES | growth inhibition (at 1.2 µM) [%] | growth inhibition (at 3.7 µM) | growth inhibition (at 11.0 µM) | growth inhibition (at 33.0 µM) | growth inhibition (at 100.0 µM) |
| --- | --- | --- | --- | --- | --- |
| Oc1ccc(O)c(Cc2ccccc2)c1 | 56 | 88% (active) | 95% (active) | 98% (active) | 99% (active) |
| c1ccc(Cc2cc(-c3ccccc3)n[nH]2)cc1 | -3 | 1% | 5% | 22% | 58% |
| CCOC(=O)/C(=C\c1ccc(C#N)cc1)C(C)=O | -8 | 24% | 40% | 84% (active) | 98% (active) |
| COc1cc(/C=N/Nc2nnc3c4ccccc4c4ncccc4c3n2)cc(OC)c1OC | 20 | 36% | 58% | 80% (active) | 84% (active) |
| CC(=O)Nc1ccc2c(c1)-c1ccccc1C2=O | -2 | -4% | 2% | 25% | 78% (active) |
| CCCC(O)C1CC(C(C)C)CCC1C (stereo not given) | -3 | -2% | 7% | 47% | 98% (active) |
| C=C1CCC(O)C/C1=C/C=C1\CCCC2(C)C1CCC2C(C)CCCC(C)C (stereo not given) | -16 | -20% | -22% | -8% | 73% (active) |
| C[CH2][Sn]([CH2]C)([O]C(=O)C(N)Cc1ccccc1)[O]C(=O)C(N)Cc1ccccc1 (stereo not given) | -13 | -13% | 9% | -28% | -11% |
